What all share (assay): log2 ratio of Biotin-Ahx-Ub-VS probe labelling (fragment/DMSO); higher = less target engagement (more negative = stronger competition), active = hit call of the paper (q ≤ 0.05, log2 ratio ≤ -1)
What all share (details): compound concentration: 200 uM; treatment time: 3 h

One assay has as its target T1, OTUD6B (UniProt Q8N6M0).
T1 sequence (whole entry): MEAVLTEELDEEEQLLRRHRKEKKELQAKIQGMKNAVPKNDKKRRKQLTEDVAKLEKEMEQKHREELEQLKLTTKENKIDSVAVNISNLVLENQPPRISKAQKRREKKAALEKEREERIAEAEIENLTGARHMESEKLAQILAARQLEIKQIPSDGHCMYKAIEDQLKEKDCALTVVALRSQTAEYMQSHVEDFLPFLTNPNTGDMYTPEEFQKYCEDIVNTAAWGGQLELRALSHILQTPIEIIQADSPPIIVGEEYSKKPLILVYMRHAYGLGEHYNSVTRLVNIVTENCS
In a few lines: (§1)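 Using Biotin-Ahx-Ub-VS at 0.5 µM final for 1 h, DUBs were labelled in HEK293T lysate (495 µg per sample) that had first been treated in triplicate with fragment at 200 µM or vehicle for 3 h. NeutrAvidin enrichment, LysC and trypsin digestion and diaPASEF LC-MS/MS followed. Spectronaut label-free quantities were global-median-normalised. Values are average log2 fragment/vehicle ratios by unpaired t-test, using proteins with ≥2 unique peptides.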

For the next assay, the target named is T2, OTUD7B (UniProt Q6GQQ9).
T2 sequence (whole entry): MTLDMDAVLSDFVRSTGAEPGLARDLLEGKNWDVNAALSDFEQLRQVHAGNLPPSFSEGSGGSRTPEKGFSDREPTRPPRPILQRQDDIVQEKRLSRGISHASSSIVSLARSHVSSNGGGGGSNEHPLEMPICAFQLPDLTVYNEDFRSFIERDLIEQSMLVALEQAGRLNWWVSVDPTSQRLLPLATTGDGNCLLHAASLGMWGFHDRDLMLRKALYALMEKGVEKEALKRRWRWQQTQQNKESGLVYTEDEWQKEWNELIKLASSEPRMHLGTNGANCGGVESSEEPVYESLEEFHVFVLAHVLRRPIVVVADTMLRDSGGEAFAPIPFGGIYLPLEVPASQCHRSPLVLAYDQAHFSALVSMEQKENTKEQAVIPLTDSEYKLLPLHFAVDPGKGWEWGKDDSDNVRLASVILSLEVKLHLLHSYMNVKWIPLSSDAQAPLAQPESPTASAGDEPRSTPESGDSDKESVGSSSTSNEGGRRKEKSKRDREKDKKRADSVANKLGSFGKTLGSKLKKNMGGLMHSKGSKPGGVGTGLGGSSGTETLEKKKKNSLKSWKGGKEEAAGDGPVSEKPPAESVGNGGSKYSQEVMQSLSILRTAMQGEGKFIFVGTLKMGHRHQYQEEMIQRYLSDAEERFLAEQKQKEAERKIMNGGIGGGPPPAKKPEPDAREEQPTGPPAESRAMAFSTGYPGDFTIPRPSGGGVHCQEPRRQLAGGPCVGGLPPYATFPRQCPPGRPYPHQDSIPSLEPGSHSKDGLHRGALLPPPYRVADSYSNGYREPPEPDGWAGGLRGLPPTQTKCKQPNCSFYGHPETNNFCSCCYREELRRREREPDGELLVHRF
In a few lines:
as §1

Another assay deals with PRPF8 (UniProt Q6P2Q9). In a few lines:
as §1

The target of the next assay is T3, PSMD7 (UniProt P51665).
T3 sequence (whole entry): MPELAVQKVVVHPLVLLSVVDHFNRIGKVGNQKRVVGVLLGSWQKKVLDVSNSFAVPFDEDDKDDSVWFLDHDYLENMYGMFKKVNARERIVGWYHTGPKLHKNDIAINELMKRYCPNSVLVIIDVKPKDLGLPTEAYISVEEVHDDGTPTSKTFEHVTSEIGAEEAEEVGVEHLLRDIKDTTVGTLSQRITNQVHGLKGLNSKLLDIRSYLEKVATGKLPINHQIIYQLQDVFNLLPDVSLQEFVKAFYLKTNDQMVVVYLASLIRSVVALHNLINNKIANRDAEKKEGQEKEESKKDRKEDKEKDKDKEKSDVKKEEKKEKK
In outline: as §1

For a further assay, the target named is UCHL1 (UniProt P09936). In outline:
as §1

A further assay concerns the target T4, UCHL3 (UniProt P15374).
T4 sequence (whole entry): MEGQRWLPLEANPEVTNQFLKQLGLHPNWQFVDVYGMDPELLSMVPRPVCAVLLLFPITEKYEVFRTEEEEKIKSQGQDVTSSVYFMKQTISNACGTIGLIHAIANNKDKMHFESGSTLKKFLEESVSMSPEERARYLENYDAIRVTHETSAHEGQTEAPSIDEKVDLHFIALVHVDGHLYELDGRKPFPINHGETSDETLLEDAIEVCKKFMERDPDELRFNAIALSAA
In a few lines:
as §1

A further assay deals with T5, UCHL5 (UniProt Q9Y5K5).
T5 sequence (whole entry): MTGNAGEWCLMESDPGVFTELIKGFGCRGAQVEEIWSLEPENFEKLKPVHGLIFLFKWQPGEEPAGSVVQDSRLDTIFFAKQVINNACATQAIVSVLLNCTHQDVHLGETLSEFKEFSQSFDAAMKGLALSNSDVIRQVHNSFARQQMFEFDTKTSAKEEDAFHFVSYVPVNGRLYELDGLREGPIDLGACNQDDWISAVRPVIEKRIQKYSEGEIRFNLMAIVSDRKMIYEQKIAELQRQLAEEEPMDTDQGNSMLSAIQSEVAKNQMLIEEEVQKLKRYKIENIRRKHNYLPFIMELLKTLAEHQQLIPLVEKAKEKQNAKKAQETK
In outline:
as §1

Another assay has as its target USP10 (UniProt Q14694). In a few lines:
as §1

For a further assay, the target named is T6, USP15 (UniProt Q9Y4E8).
T6 sequence (whole entry): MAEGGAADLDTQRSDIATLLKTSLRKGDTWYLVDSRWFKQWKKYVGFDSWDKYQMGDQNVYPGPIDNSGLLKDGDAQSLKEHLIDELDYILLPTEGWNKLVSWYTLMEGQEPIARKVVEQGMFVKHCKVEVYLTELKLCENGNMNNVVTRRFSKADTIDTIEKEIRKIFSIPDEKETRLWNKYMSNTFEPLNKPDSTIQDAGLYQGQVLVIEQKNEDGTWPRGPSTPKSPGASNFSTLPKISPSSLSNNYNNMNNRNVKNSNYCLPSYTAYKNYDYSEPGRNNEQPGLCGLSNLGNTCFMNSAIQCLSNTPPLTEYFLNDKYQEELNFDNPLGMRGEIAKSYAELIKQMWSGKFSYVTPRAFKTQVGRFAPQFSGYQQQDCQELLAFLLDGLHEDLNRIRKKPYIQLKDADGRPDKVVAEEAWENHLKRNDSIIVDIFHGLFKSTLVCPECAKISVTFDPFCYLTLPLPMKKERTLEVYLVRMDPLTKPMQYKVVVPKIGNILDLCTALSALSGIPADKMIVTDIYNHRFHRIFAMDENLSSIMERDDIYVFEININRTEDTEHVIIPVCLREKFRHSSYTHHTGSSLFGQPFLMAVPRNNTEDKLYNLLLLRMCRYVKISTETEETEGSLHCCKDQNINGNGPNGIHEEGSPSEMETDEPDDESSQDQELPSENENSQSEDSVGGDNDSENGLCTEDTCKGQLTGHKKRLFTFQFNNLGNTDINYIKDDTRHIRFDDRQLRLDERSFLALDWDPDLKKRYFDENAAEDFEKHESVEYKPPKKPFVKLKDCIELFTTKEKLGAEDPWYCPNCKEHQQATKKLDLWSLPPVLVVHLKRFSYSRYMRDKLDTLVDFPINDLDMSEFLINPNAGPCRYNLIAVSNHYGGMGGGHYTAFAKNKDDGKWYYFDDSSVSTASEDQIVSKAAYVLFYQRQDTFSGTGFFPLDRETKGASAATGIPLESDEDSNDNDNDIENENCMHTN
In a few lines:
as §1

The target of the next assay is USP16 (UniProt Q9Y5T5). In outline: as §1

A number with no mark means an inactive call.

USP16, sequence (Q9Y5T5 whole entry, looked up): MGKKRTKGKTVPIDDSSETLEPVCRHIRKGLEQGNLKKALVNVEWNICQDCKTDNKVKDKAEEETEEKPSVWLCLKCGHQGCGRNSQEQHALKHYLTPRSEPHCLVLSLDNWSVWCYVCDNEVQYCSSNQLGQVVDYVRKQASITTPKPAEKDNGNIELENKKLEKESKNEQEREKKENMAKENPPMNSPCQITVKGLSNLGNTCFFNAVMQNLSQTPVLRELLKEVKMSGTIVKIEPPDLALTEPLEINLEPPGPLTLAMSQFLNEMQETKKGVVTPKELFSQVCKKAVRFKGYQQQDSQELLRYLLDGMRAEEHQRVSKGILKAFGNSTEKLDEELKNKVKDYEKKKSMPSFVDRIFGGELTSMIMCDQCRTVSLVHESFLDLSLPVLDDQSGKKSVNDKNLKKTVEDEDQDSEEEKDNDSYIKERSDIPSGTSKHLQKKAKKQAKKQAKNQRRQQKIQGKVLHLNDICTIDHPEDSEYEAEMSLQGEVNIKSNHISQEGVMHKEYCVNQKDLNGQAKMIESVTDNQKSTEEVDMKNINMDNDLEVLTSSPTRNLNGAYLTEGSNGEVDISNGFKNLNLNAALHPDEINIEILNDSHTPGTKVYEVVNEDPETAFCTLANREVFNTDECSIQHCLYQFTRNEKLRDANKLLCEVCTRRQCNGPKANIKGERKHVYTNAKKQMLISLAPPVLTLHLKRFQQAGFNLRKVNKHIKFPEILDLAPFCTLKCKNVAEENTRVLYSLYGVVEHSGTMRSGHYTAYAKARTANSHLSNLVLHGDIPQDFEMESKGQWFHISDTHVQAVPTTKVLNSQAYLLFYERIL
USP10, sequence (Q14694 whole entry): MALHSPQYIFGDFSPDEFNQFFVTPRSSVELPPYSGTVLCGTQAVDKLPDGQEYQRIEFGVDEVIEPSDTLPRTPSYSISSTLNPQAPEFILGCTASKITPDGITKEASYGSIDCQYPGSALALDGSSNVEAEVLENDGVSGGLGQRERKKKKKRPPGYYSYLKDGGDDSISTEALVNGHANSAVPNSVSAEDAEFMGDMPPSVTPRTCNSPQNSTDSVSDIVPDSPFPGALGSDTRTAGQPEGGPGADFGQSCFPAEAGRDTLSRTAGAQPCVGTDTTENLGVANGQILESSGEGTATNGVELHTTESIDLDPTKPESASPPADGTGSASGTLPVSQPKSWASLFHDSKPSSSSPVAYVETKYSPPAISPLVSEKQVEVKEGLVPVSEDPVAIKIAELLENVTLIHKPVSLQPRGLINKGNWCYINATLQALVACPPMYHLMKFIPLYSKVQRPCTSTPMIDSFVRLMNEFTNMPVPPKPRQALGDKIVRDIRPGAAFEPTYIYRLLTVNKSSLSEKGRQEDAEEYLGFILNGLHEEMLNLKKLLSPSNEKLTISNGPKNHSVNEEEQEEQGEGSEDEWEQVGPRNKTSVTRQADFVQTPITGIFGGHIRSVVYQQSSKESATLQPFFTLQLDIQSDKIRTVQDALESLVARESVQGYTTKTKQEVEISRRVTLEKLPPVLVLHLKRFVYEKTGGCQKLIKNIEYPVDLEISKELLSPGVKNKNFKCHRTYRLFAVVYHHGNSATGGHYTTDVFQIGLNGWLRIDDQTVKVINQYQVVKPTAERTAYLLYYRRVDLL
UCHL1, sequence (P09936 whole entry, looked up): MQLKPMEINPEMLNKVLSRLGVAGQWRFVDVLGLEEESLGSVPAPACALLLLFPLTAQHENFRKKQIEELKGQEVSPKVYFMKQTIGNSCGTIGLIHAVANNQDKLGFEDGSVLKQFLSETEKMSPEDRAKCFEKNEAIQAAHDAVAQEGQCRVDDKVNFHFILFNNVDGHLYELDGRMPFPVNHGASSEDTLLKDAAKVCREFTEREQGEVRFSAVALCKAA

As for `Cc1ncsc1CCNC(=O)CCl`, the “log2 ratio of Biotin-Ahx-Ub-VS probe labelling” value with OTUD6B was 0.143; with OTUD7B, -0.157; with PRPF8 it was 0.116; in the assay with PSMD7 it was 0.433; with UCHL1, -1.31 (active); in the assay with UCHL3, 0.292. The “log2 ratio of Biotin-Ahx-Ub-VS probe labelling” value is -0.131 with UCHL5, 0.0995 with USP10, 0.22 in the assay with USP15 and 0.106 with USP16.

For the origin of these results see the supplement of paper PMC11732987, “Enantioselective OTUD7B fragment discovery through chemoproteomics screening and high-throughput optimisation” (Communications Chemistry, 2025).
